# Hit rate of the full screen: of about 100,000 compounds, about 620 (0.62%) were called active. The full list was thinned out, with actives kept by preference. Values without a mark were called inactive. Rule for the calls: active = z-score of 3 or more in at least 2 runs; inactive = the rest.
# Test: TAR RNA-Tat peptide displacers, HIV-1, primary screen, biochemical, FRET, FAM/TAMRA-labeled Tat (AID 1259389)
# Conditions: HIV-1 TAR RNA, Tat peptide displacement FRET; hits give high values
row,Compound,z-score
1,CN(C)CCCNc1oc(-c2ccc(S(=O)(=O)N3CCc4ccccc4C3)cc2)nc1C#N,11.4 (active)
2,NC(=O)Cn1c(=O)n(CCCCC(=O)NCc2ccco2)c(=O)c2ccccc21,-0.85
3,Cc1nn(C)c(C)c1CNS(=O)(=O)c1ccc2c(c1)oc(=O)n2C,0.45
4,CCc1c(CN2CCN(Cc3ccccc3)CC2)csc1C,1.69
5,C#CCSc1nc2c(c(=O)[nH]1)C(c1ccc(O)c(O)c1)CC(=O)N2 (stereo unspecified),26.9 (active)
6,c1ccc(CSc2nnc(-c3ccco3)c(-c3ccco3)n2)cc1,8.76 (active)
7,Cc1cc(=O)oc2c1c(C)nn2-c1ccc(Cl)cc1,6 (active)
8,Cc1nnc2sc(-c3ccco3)nn12,-1.16
9,Cc1cccc(-n2nc(C)c3c(C)cc(=O)oc32)c1,-1.35
10,O=C(NCc1ccc2c(c1)OCO2)c1sc2ncccc2c1-n1cccc1,0.34
11,CCC(CC)C(=O)Nc1ccc(OCc2cc(=O)n3cccc(C)c3n2)cc1,2.07
12,CCCC1CNc2cc(C)ccc2O1 (stereo unspecified),2.06
13,COc1ccc(-c2nc3ccccc3[nH]2)cc1OC,2.05
14,C[C@@H]1O[C@@H](OC[C@H]2O[C@@H](Oc3cc(O)c4c(c3)O[C@H](c3ccc(O)c(O)c3)CC4=O)[C@H](O)[C@@H](O)[C@@H]2O)[C@H](O)[C@H](O)[C@H]1O,3.52 (active)
15,COC(=O)c1cc2n(n1)CC(C)(C(=O)NC1CCC(C)CC1)N(CCc1cccs1)C2=O (stereo unspecified),0.65
16,CC(=O)N1N=C(c2cc(C3CC3)nc3ccccc23)OC1c1ccc([N+](=O)[O-])s1 (stereo unspecified),2.1
17,COc1ccc(-n2c(=O)[nH]c(=O)c3sc(NC(=O)Nc4ccccc4)nc32)cc1,-0.15
18,CC1=C(C(=O)OCc2ccccc2)C(c2ccc(O)cc2)C2=C(CC(C)(C)CC2=O)N1 (stereo unspecified),1.82
19,CC(C)NC(=O)c1sc(=S)n2c1[nH]c(=O)c1ccc(C(=O)NCCN(C)C)cc12,7.52 (active)
20,COCCNc1c(-c2ccc(Cl)cc2)c(=O)c1=O,0.52
21,C=C(C)Cn1c(CN2CCOCC2)nc2ccccc21,0.03

row,Compound,z-score
1,CCC1CN(C(=O)Nc2ccccc2)c2ccccc2O1 (stereo unspecified),1.11
2,O=C1c2ccc(O)cc2O[C@H](c2cc(O)c(O)c(O)c2)[C@H]1O,9.31 (active)
3,O=c1ccc2cc(S(=O)(=O)N3CCN(C4CCCCC4)CC3)ccc2[nH]1,18.9 (active)
4,Cc1n[nH]c(C)c1Nc1nc(-c2ccc(O)c(O)c2)cs1,28.7 (active)
5,Cc1cc(=O)oc2c1c(C)nn2-c1cccc(Br)c1,2.1
6,O=C(NCc1cccnc1)c1ccc(CN2CC(=O)N3CCCC3C2=O)cc1 (stereo unspecified),1.95
7,CCOc1ccc(-c2nc3c(s2)CN(S(=O)(=O)c2cccc4nsnc24)CC3)cc1,0.4
8,Cn1c(=O)oc2cc(S(=O)(=O)N3CCC(C(=O)NCCC4=CCCCC4)CC3)ccc21,-0.51
9,CNC(=O)c1c(NC(=O)CCSc2ccccc2)sc2c1CCC2,0.4
10,CCCNS(=O)(=O)c1ccc2c(c1)oc(=O)n2CC(=O)OCC,-3.16
11,COc1ccc(N2C(=O)C3CCCN3C2c2cccc(OC)c2)cc1 (stereo unspecified),-0.15
12,CCCS(=O)(=O)Nc1cccc(-c2ccc(S(=O)(=O)CC)nn2)c1,-0.4
13,COCCCN1C(=O)c2cc3sccc3n2CC1(C)C(=O)NC1CCCC(C)C1C (stereo unspecified),2.51
14,COc1ccc(-c2cc(=O)c3c(O)cc(O[C@@H]4O[C@H](CO[C@@H]5O[C@@H](C)[C@H](O)[C@@H](O)[C@H]5O)[C@@H](O)[C@H](O)[C@H]4O)cc3o2)cc1O,4.29
15,CCC(C)NC(=O)c1ccc2c(=O)n(C)c3n[nH]c(=O)n3c2c1 (stereo unspecified),-1.23
16,CCOc1ccc(C2CC(=O)N3CN(c4ccc(OC)cc4OC)CSC3=C2C#N)cc1OC (stereo unspecified),-4.55
17,CCC(C)N(CCNC(=O)Nc1cn(C)c(=O)c2ccccc12)Cc1ccco1 (stereo unspecified),1.06
18,O=C(CSc1nnc2scc(-c3ccccc3)n12)N1CCOCC1,0.4
19,O=C(Nc1nc2nc(-c3ccccc3)cc(=O)n2[nH]1)C1CC1,2.82
20,CCC1Sc2ccc(S(=O)(=O)CCC(=O)NCCc3sccc3C)cc2NC1=O (stereo unspecified),-0.87
21,Cc1ccc(C2Nc3cccc4cccc(c34)N2)cc1,6.71 (active)

row,Compound,z-score
1,COc1ccccc1N1CCN(Cc2cc(=O)n3nc(C4CCCCC4)sc3n2)CC1,0.09
2,CCNc1nc(Nc2ccc(Cl)cc2C)c2cnn(C)c2n1,0.26
3,CCC(C)NC(=O)Cn1c(=O)n(CC2CCC(C(=O)N3CCCC3)CC2)c(=O)c2sccc21 (stereo unspecified),0.29
4,NC(=O)C1CCN(c2nc3c(S(=O)(=O)c4cccc(Cl)c4)nnn3c3ccsc23)CC1,0.52
5,CCCc1cc(=O)[nH]c(Nc2cccc(Br)c2)n1,0.79
6,COc1cccc(Nc2nc(-c3cc(OC)ccc3OC)no2)c1,1.24
7,O=S(=O)(c1ccc(Cl)cc1)N(Cc1nc(-c2ccccc2)no1)C1CCCCC1,-0.39
8,Cc1ccc(S(=O)(=O)Nc2ccc3[nH]c(=O)oc3c2)cc1C,0.9
9,Cc1cc2c3c([nH]c2cc1S(=O)(=O)Nc1ccccc1F)CC(C)(C)CC3=O,0.08
10,Cc1cc(NS(=O)(=O)c2ccc(-n3cccn3)cc2)ccc1Br,0.31
11,O=c1c(N2CCN(C/C=C/c3ccccc3)CC2)csc2ccc(Cl)cc12,-2.75
12,CCCCn1c(C)c(C)c2c1ncn1nc(Cc3ccc(OC)cc3)nc21,0.12
13,O=C(Nc1nccs1)c1cc(-c2ccc(Cl)cc2)on1,15.3
14,COc1cccc(C2Nc3cccc4cccc(c34)N2)c1OC,3.46
15,COc1cccc(Nc2c(O)c(=O)c2=O)c1,-0.8
16,O=C(O)C1Nc2ccc(Cl)cc2C2C=CCC12 (stereo unspecified),42 (active)
17,C=CCOC(=O)C1=C(C)NC2=C(C(=O)CC(C)(C)C2)C1c1cc2c(cc1Cl)OCO2 (stereo unspecified),0.26
18,Cc1cc2nc(COC(=O)c3ccccc3Cl)cc(=O)n2o1,0.42
19,CCCC(=O)Nc1ccc2nc(SCc3cc(=O)n4nc(C)sc4n3)sc2c1,0.47

# — PubChem BioAssay AID1259389 (Center for Chemical Genomics, University of Michigan, 2018)
